Assay [1] in a line: Nuclear factor erythroid 2-related factor 2/antioxidant responsive element (Nrf2/ARE) small molecule agonists: qHTS cell viability counter screen in human keratinocytes (AID 1919968; active = well fitted curve in the direction sought with a large enough effect in the repeat runs; an effect the other way counts as inactive or inconclusive; note: nearly all actives have a fitted effect of over 55% in size; note: potency is the fitted concentration of half-maximal effect). Put shortly: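 HaCaT ARE reporter line, 1,500 cells/well; 5 h settle, 37 C/5% CO2; cpd in DMSO pinned; 23 h exposure; CellTiter-Fluor, 1 h; fluorescence.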
On the technique in general: Quantitative high-throughput screening tests each substance at several concentrations.

Assay [2] is described as follows: Nuclear factor erythroid 2-related factor 2/antioxidant responsive element (Nrf2/ARE) small molecule agonists: luciferase reporter gene qHTS assay in human keratinocytes (AID 1919969). Note: nearly all actives have a fitted effect of over 35% in size.
The target in assay [3] is Gonadotropin-releasing hormone receptor (Homo sapiens) (UniProt P30968). Put plainly: Human gonadotropin-releasing hormone receptor (GnRHR) small molecule agonists, calcium flux assay in GnRHR-HEK293 cells (AID 1920063). Note: nearly all actives have a fitted effect of over 35% in size. In short, it runs like this:
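GnRHR-HEK293, 1500 cells/well, 18 h 37 C/5% CO2; Ca dye 1 h 37 C; cpd pinned (DMSO), agonist mode; kinetic FL 480/540, 3 min, 1 s reads; 15 conc, n=3.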

The target in assay [4] is KiSS-1 receptor (Homo sapiens) (UniProt Q969F8). The assay is described as follows: Human kisspeptin (KISS1R) small molecule agonists, calcium flux assay in KISS1R-HEK293 cells (AID 1920064; active = well fitted curve in the direction sought with a large enough effect in the repeat runs; an effect the other way counts as inactive or inconclusive). Put shortly: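 Stable human KISS1R HEK293 line; 18 h plating, 37 C/5% CO2; calcium dye 1 h 37 C; compound pin transfer; kinetic fluorescence Ex/Em 480/540, 3 min.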
For orientation: Calcium assays in cells follow changes in intracellular calcium, usually with a dye or a luminescent sensor.

A short description of assay [5]: G protein-coupled receptor (GPCR) small molecule agonists, calcium flux assay: HEK293 wild type cell line counter screen (AID 1920065). Put shortly: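 Kinetic fluorescence at Ex/Em 480/540, recorded every second over 3 min, served as the read-out after compound addition. Each compound was tested at 15 concentrations in triplicate on cells pre-loaded with calcium dye for 1 h.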

Assay [6] in a line: p53 small molecule agonists, cell-based qHTS assay with rat liver microsomes (AID 1963578). Put shortly: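 Metabolic activation is supplied by rat liver microsomes with NADPH (each 0.5 mg/mL final). p53RE-bla cells incubate with compound 16 h at 37 C; reporter activity is measured by LiveBLAzer fluorescence.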
A short description of assay [7]: p53 small molecule agonists, cell-based qHTS assay with human liver microsomes: qHTS cell viability counter screen (AID 1963579). Note: nearly all actives have a fitted effect of over 45% in size. Note: potency is the fitted concentration of half-maximal effect. In short, it runs like this:
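After the 460/530 nm beta-lactamase read, CellTiter-Glo was added to the same wells and luminescence measured after 30 min at room temperature, giving viability of p53RE-bla cells treated 16 h with compounds plus microsomes and NADPH.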

Assay [8] in a line: p53 small molecule agonists, cell-based qHTS assay with rat liver microsomes: qHTS cell viability counter screen (AID 1963580). Note: nearly all actives have a fitted effect of over 45% in size. Put shortly: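 HCT-116 p53RE-bla, 4,000 cells/well, 5 h pre-incubation; cpd + rat liver microsomes 0.5 mg/mL + NADPH 0.5 mg/mL (final); 16 h, 37 C; CellTiter-Glo, 30 min RT; luminescence.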
Assay [9] can be described thus: p53 small molecule agonists, cell-based qHTS assay (AID 1963582; active = well fitted activation curve with a large enough effect in the signal ratio in the repeat runs, not every such curve was filed as active; the % refers to the signal ratio; note: potency is the fitted concentration of half-maximal effect). Put shortly: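 Reporter line: p53RE-bla. Pre-incubation 5 h, 37 C, 5% CO2; compound (DMSO, pin tool) 16 h, 37 C; B/G FRET substrate 2 h RT; fluorescence intensity read.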
Assay [10] is described as follows: cAMP Responsive Elements (CRE) small molecule antagonists, cell-based qHTS assay (AID 1963591; active = well fitted inhibition curve with a large enough effect in the signal ratio in the repeat runs, not every such curve was filed as active; the % refers to the signal ratio). Put shortly: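 Beta-lactamase reporter read by FRET substrate (LiveBLAzer B/G) after 2 h at room temperature. CRE-bla HEK293T cells had received compound plus 0.25 uM (final) NKH477 for 3 h at 37 °C.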
Assay [11] addresses Beta-2 adrenergic receptor (Homo sapiens) (UniProt P07550). The assay is described as follows: Adrenergic beta2 receptor (ADRB2) small molecule antagonists, cell-based qHTS assay (AID 1963592). Note: series mostly up to about 92 µM; nearly all actives have a fitted effect of over 50% in size. In short, it runs like this:
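Cells (CHO, stable ADRB2 overexpression) incubated 18-20hr at 37C; compounds added from DMSO; agonist mix (1nM isoproterenol, 100uM IBMX, 25uM Ro-20-1724) added; 0.5hr RT; d2-cAMP and anti-cAMP-cryptate added; 1hr RT; 665/615 nm read.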

For assay [12], the target named is D(2) dopamine receptor (Homo sapiens) (UniProt P14416). Put plainly: Dopamine D2 receptor (DRD2) small molecule antagonists, cell-based qHTS assay (AID 1963595; active = well fitted inhibition curve with a large enough effect in the signal ratio in the repeat runs, with a control signal flat; the % refers to the signal ratio; note: potency is the fitted concentration of half-maximal effect). Put shortly:
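DRD2-HEK293; 0.1 mM Ro20-1724; cpd 10 min RT; NKH477 200 nM + quinpirole 12 nM, 30 min RT; HTRF cAMP (cAMP-d2/anti-cAMP cryptate), 665/620 nm ratio after 1 h.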

The target of assay [13] is 5-hydroxytryptamine receptor 2A (Homo sapiens) (UniProt P28223). Put plainly: 5-hydroxytryptamine receptor 2A (HTR2A) small molecule agonists, cell-based qHTS assay (AID 1963587). Note: nearly all actives have a fitted effect of over 30% in size. Note: potency is the fitted concentration of half-maximal effect. Put shortly: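 Kinetic calcium-flux fluorescence (2 min, 1 sec intervals) after compound addition in agonist mode. HTR2A-CHO cells were cultured 18 h, then dye-loaded 1 h at 37 C.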
Assay [14] deals with Muscarinic acetylcholine receptor M1 (Homo sapiens) (UniProt P11229). Put plainly: Cholinergic receptor muscarinic 1 (CHRM1) small molecule antagonists, cell-based qHTS assay (AID 1963588). Note: nearly all actives have a fitted effect of over 40% in size. Put shortly: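 CHRM1-CHO calcium-flux assay, antagonist mode. Cells were seeded 18 h, dye-loaded 1 h at 37 C and given compound for 5 min at RT, then acetylcholine was added at 50nM. FDSS fluorescence was read 3 min; 15 concentrations, three runs.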

Assay [15] shares this target. The assay is described as follows: Cholinergic receptor muscarinic 1 (CHRM1) small molecule agonists, cell-based qHTS assay (AID 1963589). Note: nearly all actives have a fitted effect of over 35% in size. Put shortly:
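Human M1 in stable CHO line; 18 h plating, 1 h dye load 37 C; cpd added (agonist mode); Ca2+ fluorescence kinetic read, 1 s intervals; 15 conc, 3 runs.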

In assay [16] the target is 5-hydroxytryptamine receptor 2A (Homo sapiens) (UniProt P28223). Put plainly: 5-hydroxytryptamine receptor 2A (HTR2A) small molecule antagonists, cell-based qHTS assay (AID 1963586). Note: nearly all actives have a fitted effect of over 45% in size. Note: potency is the fitted concentration of half-maximal effect. In short, it runs like this:
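Antagonist-mode intracellular calcium assay: DOI (4 nM) added after 5 min compound pre-incubation at room temperature to dye-loaded HTR2A-CHO cells. Fluorescence followed for 3 min, sampled every second.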

The nature of assay [17]: cAMP Responsive Elements (CRE) small molecule agonists, cell-based qHTS assay (AID 1963590). Put shortly:
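HEK 293T CRE-bla, 2,000 cells/well, 18 h preincubation 37 C/5% CO2; cpds (DMSO) pinned, 3 h; LiveBLAzer B/G FRET substrate, 2 h RT.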

The target in assay [18] is Beta-2 adrenergic receptor (Homo sapiens) (UniProt P07550). Put plainly: Adrenergic beta2 receptor (ADRB2) small molecule agonists, cell-based qHTS assay (AID 1963593).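 Note: CHO cells stably overexpressing human ADRB2.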 Put shortly: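 CHO cells stably over-expressing ADRB2 were plated overnight at 37C, then dosed with compounds plus a stimulation mix containing 100uM IBMX and 25uM Ro-20-1724 for 0.5hr at room temperature. cAMP was measured by HTRF competition, 1hr.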

Assay [19] addresses D(2) dopamine receptor (Homo sapiens) (UniProt P14416). The assay is described as follows: Dopamine D2 receptor (DRD2) small molecule agonists, cell-based qHTS assay (AID 1963594). Note: nearly all actives have a fitted effect of over 35% in size. Put shortly: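 cAMP accumulation in DRD2-HEK293 cells measured by HTRF after 1 h detection; compounds added 10 min before NKH477 (200nM […]) forskolin-analogue stimulation, 30 min at room temperature, with Ro20-1724 present at 0.1 mM final.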

Assay [20] is described as follows: p53 small molecule agonists, cell-based qHTS assay: qHTS cell viability counter screen (AID 1963581). Note: nearly all actives have a fitted effect of over 45% in size. Put shortly:
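HCT-116 p53RE-bla cells, 4,000/well, plated 5 h before compound pin transfer; 16 h at 37 C; bla substrate 2 h RT; then CellTiter-Glo, 30 min RT, luminescence.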

The values below come from PubChem BioAssay (Tox21).

Results filed as inconclusive are left out. Calls of active or inactive are those of the source. Unless noted, calls come from the whole dose curve.

Sequence of Gonadotropin-releasing hormone receptor (Homo sapiens) (P30968 whole entry, looked up): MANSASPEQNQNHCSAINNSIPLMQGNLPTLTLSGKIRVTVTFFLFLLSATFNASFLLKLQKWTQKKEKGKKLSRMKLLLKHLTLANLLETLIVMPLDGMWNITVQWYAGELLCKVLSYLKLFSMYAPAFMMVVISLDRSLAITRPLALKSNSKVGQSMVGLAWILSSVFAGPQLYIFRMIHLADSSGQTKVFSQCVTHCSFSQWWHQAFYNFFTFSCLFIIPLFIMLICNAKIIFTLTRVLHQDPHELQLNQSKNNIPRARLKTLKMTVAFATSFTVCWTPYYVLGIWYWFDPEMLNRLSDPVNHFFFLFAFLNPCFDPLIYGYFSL
Sequence of 5-hydroxytryptamine receptor 2A (Homo sapiens) (P28223 whole entry, looked up): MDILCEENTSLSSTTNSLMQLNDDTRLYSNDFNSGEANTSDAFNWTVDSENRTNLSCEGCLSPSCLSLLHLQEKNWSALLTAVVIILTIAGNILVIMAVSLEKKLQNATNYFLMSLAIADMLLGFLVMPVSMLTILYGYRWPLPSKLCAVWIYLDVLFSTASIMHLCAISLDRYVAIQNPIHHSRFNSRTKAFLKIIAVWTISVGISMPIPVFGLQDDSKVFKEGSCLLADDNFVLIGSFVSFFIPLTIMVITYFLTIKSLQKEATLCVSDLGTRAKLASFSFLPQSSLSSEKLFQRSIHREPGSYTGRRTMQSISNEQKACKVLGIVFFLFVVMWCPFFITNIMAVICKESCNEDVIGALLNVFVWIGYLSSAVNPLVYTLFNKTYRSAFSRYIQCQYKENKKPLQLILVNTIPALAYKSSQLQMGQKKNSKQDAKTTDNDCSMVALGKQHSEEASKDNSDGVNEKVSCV
Sequence of Beta-2 adrenergic receptor (Homo sapiens) (P07550 whole entry, looked up): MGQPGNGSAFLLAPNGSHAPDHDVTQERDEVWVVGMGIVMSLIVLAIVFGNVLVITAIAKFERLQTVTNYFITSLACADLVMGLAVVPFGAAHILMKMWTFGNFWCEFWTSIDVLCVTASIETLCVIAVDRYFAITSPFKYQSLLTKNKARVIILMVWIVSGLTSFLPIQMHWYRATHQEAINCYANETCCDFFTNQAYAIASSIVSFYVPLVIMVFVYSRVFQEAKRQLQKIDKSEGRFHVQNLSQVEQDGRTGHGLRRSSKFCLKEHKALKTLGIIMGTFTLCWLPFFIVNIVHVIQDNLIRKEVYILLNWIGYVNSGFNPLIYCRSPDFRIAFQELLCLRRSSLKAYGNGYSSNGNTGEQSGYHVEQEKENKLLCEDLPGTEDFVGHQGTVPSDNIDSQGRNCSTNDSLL
Sequence of KiSS-1 receptor (Homo sapiens) (Q969F8 whole entry, looked up): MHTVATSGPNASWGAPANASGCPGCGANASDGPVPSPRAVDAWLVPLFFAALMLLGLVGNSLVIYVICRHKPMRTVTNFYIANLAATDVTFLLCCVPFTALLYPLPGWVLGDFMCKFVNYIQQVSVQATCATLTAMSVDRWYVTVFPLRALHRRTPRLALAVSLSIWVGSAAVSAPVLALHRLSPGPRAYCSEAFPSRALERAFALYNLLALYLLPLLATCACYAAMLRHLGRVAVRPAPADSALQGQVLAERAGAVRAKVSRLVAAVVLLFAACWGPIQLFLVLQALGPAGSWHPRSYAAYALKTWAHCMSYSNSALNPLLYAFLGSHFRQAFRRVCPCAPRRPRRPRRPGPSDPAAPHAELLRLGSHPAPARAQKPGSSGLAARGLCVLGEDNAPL
Sequence of Muscarinic acetylcholine receptor M1 (Homo sapiens) (P11229 whole entry, looked up): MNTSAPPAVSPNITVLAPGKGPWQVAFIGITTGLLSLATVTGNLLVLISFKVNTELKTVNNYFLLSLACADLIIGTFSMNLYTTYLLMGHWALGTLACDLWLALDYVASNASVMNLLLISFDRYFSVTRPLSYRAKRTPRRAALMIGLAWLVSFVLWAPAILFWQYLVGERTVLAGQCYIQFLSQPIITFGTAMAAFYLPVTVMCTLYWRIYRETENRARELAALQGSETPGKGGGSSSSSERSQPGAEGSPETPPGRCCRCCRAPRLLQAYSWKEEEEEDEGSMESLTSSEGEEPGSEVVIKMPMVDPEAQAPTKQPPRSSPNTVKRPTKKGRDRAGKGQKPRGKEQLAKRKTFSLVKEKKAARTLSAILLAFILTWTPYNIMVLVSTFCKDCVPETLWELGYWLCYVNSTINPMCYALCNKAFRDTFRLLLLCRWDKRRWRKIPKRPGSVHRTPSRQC
Sequence of D(2) dopamine receptor (Homo sapiens) (P14416 whole entry, looked up): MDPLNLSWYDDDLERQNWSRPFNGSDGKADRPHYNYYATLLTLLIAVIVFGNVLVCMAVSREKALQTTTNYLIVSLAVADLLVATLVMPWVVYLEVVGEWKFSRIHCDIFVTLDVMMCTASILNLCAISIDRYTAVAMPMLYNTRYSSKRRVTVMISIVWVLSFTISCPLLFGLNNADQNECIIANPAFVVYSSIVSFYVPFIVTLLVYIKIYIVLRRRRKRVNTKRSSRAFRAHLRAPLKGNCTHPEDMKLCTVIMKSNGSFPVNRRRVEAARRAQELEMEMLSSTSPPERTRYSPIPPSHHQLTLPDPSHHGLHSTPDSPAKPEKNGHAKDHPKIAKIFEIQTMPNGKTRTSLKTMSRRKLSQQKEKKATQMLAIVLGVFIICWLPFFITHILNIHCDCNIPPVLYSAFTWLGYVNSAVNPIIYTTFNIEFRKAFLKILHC

Take `O=c1[nH]c(=O)n([C@H]2C[C@H](O)[C@@H](CO)O2)cc1F`: the Potency entry in [1], in [2], in [3], in [4], in assay [5] and in assay [6] was “inactive” throughout. Besides, the Potency result in assay [7], in assay [8], in assay [10], in [11] and in assay [12] was “inactive” in each case. For the same compound, the Potency in assay [9] is 0.446 µM (active).

With `CC(C)(C)c1cc(/C=C2\SC(=N)NC2=O)cc(C(C)(C)C)c1O`, the Potency in assay [1] was 30.6 µM (active). Further, the Potency result in assay [2], in assay [3], in assay [4], in [5], in assay [6] and in [7] was “inactive” throughout. Further, the Potency entry in assay [8], in assay [13], in [14], in assay [15] and in assay [12] was “inactive” throughout.

In the case of `CCCCCCCCCCCCN1CCCCCC1=O`, in assay [1], the Potency is 61.1 µM (active). Moreover, the Potency entry in assay [2], in assay [3], in assay [4], in assay [5], in assay [6] and in assay [7] was “inactive” in each case. Besides, the Potency entry in assay [8], in [16], in assay [13], in assay [15], in assay [17] and in [10] was “inactive” in each case. In addition, the Potency result in assay [11], in [18], in [19] and in [12] was “inactive” in each case.

As to `CN(C)CCOc1ccc(/C(=C(/CCCl)c2ccccc2)c2ccccc2)cc1`, the Potency in [1] was 22.8 µM (active); in assay [7], 30.3 µM (active); in assay [13], 40.9 µM (active); in [12], 57.2 µM (active). The Potency entry in [2], in [3], in [4], in assay [5], in assay [6] and in assay [14] was “inactive” each time. The Potency entry in [15] and in assay [19] was “inactive” throughout.

In the case of `C=C(C)C(=O)OCCOC1CC2CC1C1C=CCC21` (configuration not stated), the Potency result in [1], in assay [2], in assay [3], in [4], in assay [5] and in assay [6] was “inactive” each time. Further, the Potency entry in [7], in [8], in assay [20], in assay [14], in assay [15] and in assay [17] was “inactive” in each case. Moreover, the Potency result in assay [11], in assay [18], in assay [19] and in assay [12] was “inactive” throughout.

Consider `CSC(=O)c1cccc2nnsc12`, for which the Potency entry in [1], in assay [2], in assay [3], in assay [4], in [5] and in [6] was “inactive” each time. Also, the Potency result in [7], in [8], in [9], in assay [16], in assay [13] and in [14] was “inactive” each time. Further, the Potency entry in assay [15], in assay [17], in assay [11] and in [12] was “inactive” each time.

As for `COc1cccc(N(C)C(=S)Oc2ccc3c(c2)CCCC3)n1`, the Potency result in assay [1], in assay [2], in [3], in assay [4], in [5] and in assay [6] was “inactive” throughout. Moreover, the Potency result in assay [8], in assay [20], in assay [13], in assay [14], in assay [15] and in assay [17] was “inactive” in each case. Also, the Potency result in assay [10], in assay [11], in assay [19] and in [12] was “inactive” each time. Also, the Potency in [16] is 5.79 µM (active).

With `COc1ccc(/C=C/c2cc(OC)cc(=O)o2)cc1`, the Potency result in [1], in assay [2], in assay [3], in assay [4], in assay [5] and in assay [6] was “inactive” in each case. The Potency result in assay [7], in [8], in [13], in [14], in assay [15] and in assay [18] was “inactive” in each case. The Potency result in assay [19] and in assay [12] was “inactive” throughout. Moreover, in assay [16], the Potency was 9.64 µM (active).
